Source: PMC11062922 (Nature Chemical Biology, 2023)
Like-named read-outs stand apart in the source and are kept apart here.

Assays:
AAK1 = test system: AAK1; parameters: species or system human, MV4-11 + K-562 + COLO205 + SK-N-BE2 + OVCAR-8; settings: read-out: apparent Kd, n = 1
CLK1 = test system: CLK1; parameters: species or system human, MV4-11 + K-562 + COLO205 + SK-N-BE2 + OVCAR-8; settings: read-out: apparent Kd, n = 1
CSNK2A1;CSNK2A3 = test system: CSNK2A1;CSNK2A3; parameters: species or system human, MV4-11 + K-562 + COLO205 + SK-N-BE2 + OVCAR-8; settings: read-out: apparent Kd; compound concentrations: 100 nM and 1000 nM (sheet 'Samples'), CATDS: 0.103993193967583; n = 1
CSNK2A2 = test system: CSNK2A2; parameters: species or system human, MV4-11 + K-562 + COLO205 + SK-N-BE2 + OVCAR-8; settings: read-out: apparent Kd; compound concentrations: 100 nM and 1000 nM (sheet 'Samples'), CATDS: 0.109129966582831; n = 1
Q6ZSR9 = Q6ZSR9 (human, UniProt Q6ZSR9); parameters: species or system MV4-11 + K-562 + COLO205 + SK-N-BE2 + OVCAR-8; settings: read-out: apparent Kd, n = 1
BMP2K = test system: BMP2K; parameters: species or system human, MV4-11 + K-562 + COLO205 + SK-N-BE2 + OVCAR-8; settings: read-out: apparent Kd, n = 1
GSK3A = test system: GSK3A; parameters: species or system human, MV4-11 + K-562 + COLO205 + SK-N-BE2 + OVCAR-8; settings: read-out: apparent Kd, n = 1
FLT4 = test system: FLT4; parameters: species or system human, MV4-11 + K-562 + COLO205 + SK-N-BE2 + OVCAR-8; settings: read-out: apparent Kd; compound concentrations: 100 nM and 1000 nM (sheet 'Samples'), CATDS: 5.0705018296343198E-2; n = 1
GAK = test system: GAK; parameters: species or system human, MV4-11 + K-562 + COLO205 + SK-N-BE2 + OVCAR-8; settings: read-out: apparent Kd; compound concentrations: 100 nM and 1000 nM (sheet 'Samples'), CATDS: 6.7472142671723495E-2; n = 1
GSK3B = test system: GSK3B; parameters: species or system human, MV4-11 + K-562 + COLO205 + SK-N-BE2 + OVCAR-8; settings: read-out: apparent Kd, n = 1
RET = test system: RET; parameters: species or system human, MV4-11 + K-562 + COLO205 + SK-N-BE2 + OVCAR-8; settings: read-out: apparent Kd; compound concentrations: 100 nM and 1000 nM (sheet 'Samples'), CATDS: 5.70762931789019E-2; n = 1
PAK4 = test system: PAK4; parameters: species or system human, MV4-11 + K-562 + COLO205 + SK-N-BE2 + OVCAR-8; settings: read-out: apparent Kd; compound concentrations: 100 nM and 1000 nM (sheet 'Samples'), CATDS: 0.130749402221499; n = 1
CLK4 = test system: CLK4; parameters: species or system human, MV4-11 + K-562 + COLO205 + SK-N-BE2 + OVCAR-8; settings: read-out: apparent Kd; compound concentrations:100 nM and 1000 nM (sheet 'Samples'); n = 1
MELK = test system: MELK; parameters: species or system human, MV4-11 + K-562 + COLO205 + SK-N-BE2 + OVCAR-8; settings: read-out: apparent Kd; compound concentrations:100 nM and 1000 nM (sheet 'Samples'); n = 1
PKN1 = test system: PKN1; parameters: species or system human, MV4-11 + K-562 + COLO205 + SK-N-BE2 + OVCAR-8; settings: read-out: apparent Kd; compound concentrations:100 nM and 1000 nM (sheet 'Samples'); n = 1
PKN3 = test system: PKN3; parameters: species or system human, MV4-11 + K-562 + COLO205 + SK-N-BE2 + OVCAR-8; settings: read-out: apparent Kd; compound concentrations:100 nM and 1000 nM (sheet 'Samples'); n = 1
NUAK1 = test system: NUAK1; parameters: species or system human, MV4-11 + K-562 + COLO205 + SK-N-BE2 + OVCAR-8; settings: read-out: apparent Kd, n = 1
[1] = compound concentrations:100 nM and 1000 nM (sheet 'Samples')

Sequence of Q6ZSR9 (Q6ZSR9 whole entry, looked up): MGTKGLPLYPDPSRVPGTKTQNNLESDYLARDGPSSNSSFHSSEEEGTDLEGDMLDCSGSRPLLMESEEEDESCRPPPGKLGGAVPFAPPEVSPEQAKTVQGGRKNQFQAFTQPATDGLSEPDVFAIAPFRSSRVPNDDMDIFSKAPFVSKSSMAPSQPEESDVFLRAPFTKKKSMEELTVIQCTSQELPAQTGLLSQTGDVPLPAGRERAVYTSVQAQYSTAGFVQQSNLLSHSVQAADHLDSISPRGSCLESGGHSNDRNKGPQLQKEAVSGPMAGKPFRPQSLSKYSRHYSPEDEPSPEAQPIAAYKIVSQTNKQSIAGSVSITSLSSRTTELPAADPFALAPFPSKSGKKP

O=C1N=C(NCCc2cccs2)S/C1=C\c1ccc2ncccc2c1 [RO4508348-000]
potency estimated from few doses (AAK1; compound concentrations: 100 nM and 1000 nM (sheet 'Samples'), CATDS: 0.107531235495484): 1290 nM | potency estimated from few doses (CLK1; compound concentrations: 100 nM and 1000 nM (sheet 'Samples'), CATDS: 0.103004978566102): 1450 nM | potency estimated from few doses (CSNK2A1;CSNK2A3): 1410 nM | potency estimated from few doses (CSNK2A2): 1250 nM | potency estimated from few doses (Q6ZSR9; compound concentrations: 100 nM and 1000 nM (sheet 'Samples'), CATDS: 0.123024935972758): 947 nM

COc1cc[nH]c1/C=C1\C(=O)Nc2ccc(F)c(I)c21 [RO0281567-000]
potency estimated from few doses (AAK1; compound concentrations: 100 nM and 1000 nM (sheet 'Samples'), CATDS: 0.16412118246726901): 568 nM | potency estimated from few doses (BMP2K; compound concentrations: 100 nM and 1000 nM (sheet 'Samples'), CATDS: 0.232255536891084): 309 nM | potency estimated from few doses (GSK3A; compound concentrations: 100 nM and 1000 nM (sheet 'Samples'), CATDS: 0.11117571470946799): 1460 nM | potency estimated from few doses (Q6ZSR9; compound concentrations: 100 nM and 1000 nM (sheet 'Samples'), CATDS: 0.16614751317759599): 555 nM

Cl.Cl.NCC(NCc1ccc(-c2ccnc3[nH]ccc23)s1)c1ccccc1.NCC(NCc1ccc(-c2ccnc3[nH]ccc23)s1)c1ccccc1 (centres unmarked) [GSK1321565A]
potency estimated from few doses (AAK1; [1]): 820 nM | potency estimated from few doses (BMP2K; [1]): 982 nM | potency estimated from few doses (Q6ZSR9; [1]): 942 nM

Cl.Cn1cc(C2=C(c3c4n(c5ccccc35)CCNC4)C(=O)NC2=O)c2ccccc21 [RO0318365-001]
potency estimated from few doses (AAK1; compound concentrations: 100 nM and 1000 nM (sheet 'Samples'), CATDS: 5.2349611072723602E-2): 1480 nM | potency estimated from few doses (FLT4): 1610 nM | potency estimated from few doses (GAK): 831 nM | potency estimated from few doses (GSK3A; compound concentrations: 100 nM and 1000 nM (sheet 'Samples'), CATDS: 0.111142354700942): 357 nM | potency estimated from few doses (GSK3B; compound concentrations: 100 nM and 1000 nM (sheet 'Samples'), CATDS: 0.121394136436775): 314 nM | potency estimated from few doses (Q6ZSR9; compound concentrations: 100 nM and 1000 nM (sheet 'Samples'), CATDS: 5.14338241951754E-2): 1550 nM | potency estimated from few doses (RET): 1190 nM

Cn1cc(C2=C(c3c(S(C)=O)n(C)c4ccccc34)C(=O)NC2=O)c2ccccc21 (centres unmarked) [RO0317379-000]
potency estimated from few doses (AAK1; compound concentrations: 100 nM and 1000 nM (sheet 'Samples'), CATDS: 0.257155893587458): 217 nM | potency estimated from few doses (BMP2K; compound concentrations: 100 nM and 1000 nM (sheet 'Samples'), CATDS: 0.121414398934197): 1050 nM | potency estimated from few doses (Q6ZSR9; compound concentrations: 100 nM and 1000 nM (sheet 'Samples'), CATDS: 0.33733581248504402): 142 nM

Nc1nc(-c2ccc3c(N)n[nH]c3c2)cc(N2CCCC(NC(=O)c3ccccc3)C2)n1 (centres unmarked) [GSK2286775B]
potency estimated from few doses (AAK1; [1]): 826 nM | potency estimated from few doses (Q6ZSR9; [1]): 821 nM

NS(=O)(=O)c1cccc(-c2ccc3c(NC(=O)C4CC4)n[nH]c3c2)c1 [SB-741905]
potency estimated from few doses (AAK1; compound concentrations: 100 nM and 1000 nM (sheet 'Samples'), CATDS: 0.126213197239569): 1210 nM | potency estimated from few doses (Q6ZSR9; compound concentrations: 100 nM and 1000 nM (sheet 'Samples'), CATDS: 0.101605627816376): 2410 nM

COc1cccc(C2=C(c3c(C)n(C)c4ccccc34)C(=O)NC2=O)c1 [RO3300167-000]
potency estimated from few doses (AAK1; compound concentrations: 100 nM and 1000 nM (sheet 'Samples'), CATDS: 7.9667560611670199E-2): 1520 nM | potency estimated from few doses (PAK4): 582 nM | potency estimated from few doses (Q6ZSR9; compound concentrations: 100 nM and 1000 nM (sheet 'Samples'), CATDS: 7.9945675311768105E-2): 1510 nM

CCn1c(-c2nonc2N)nc2cncc(Br)c21 [SB-738004]
potency estimated from few doses (AAK1; [1]): 517 nM | potency estimated from few doses (CLK1; [1]): 1420 nM | potency estimated from few doses (CLK4): 505 nM | potency estimated from few doses (GSK3A; [1]): 445 nM | potency estimated from few doses (GSK3B; [1]): 724 nM | potency estimated from few doses (MELK): 1660 nM | potency estimated from few doses (PKN1): 553 nM | potency estimated from few doses (PKN3): 1320 nM | potency estimated from few doses (Q6ZSR9; [1]): 369 nM

CN(C)C(=O)/C(C#N)=C/c1ccc(-c2nc3cnc4[nH]ccc4c3n2C2CCCCC2)o1 [FM-381]
potency estimated from few doses (AAK1; [1]): 1820 nM | potency estimated from few doses (BMP2K; [1]): 1050 nM | potency estimated from few doses (NUAK1; [1]): 566 nM | potency estimated from few doses (Q6ZSR9; [1]): 1760 nM

Cn1cc(C=C2C(=O)Nc3cccnc32)c2ccccc21 [GW441756X]
potency estimated from few doses (AAK1; compound concentrations: 100 nM and 1000 nM (sheet 'Samples'), CATDS: 0.22645425815754): 1250 nM | potency estimated from few doses (BMP2K; compound concentrations: 100 nM and 1000 nM (sheet 'Samples'), CATDS: 0.330795354292378): 609 nM | potency estimated from few doses (Q6ZSR9; compound concentrations: 100 nM and 1000 nM (sheet 'Samples'), CATDS: 0.24113419116187701): 1090 nM

CC(C)N1CC(=O)N(C)c2cnc(Nc3cccc(S(=O)(=O)CCN4CCOCC4)c3)nc21 [BI00009348]
potency estimated from few doses (AAK1; compound concentrations: 100 nM and 1000 nM (sheet 'Samples'), CATDS: 7.4673370536537498E-2): 662 nM | potency estimated from few doses (BMP2K; compound concentrations: 100 nM and 1000 nM (sheet 'Samples'), CATDS: 7.1051362969771797E-2): 736 nM | potency estimated from few doses (GSK3B; compound concentrations: 100 nM and 1000 nM (sheet 'Samples'), CATDS: 6.9045357407431895E-2): 783 nM | potency estimated from few doses (NUAK1; compound concentrations: 100 nM and 1000 nM (sheet 'Samples'), CATDS: 5.8980010573034099E-2): 1140 nM | potency estimated from few doses (Q6ZSR9; compound concentrations: 100 nM and 1000 nM (sheet 'Samples'), CATDS: 6.16877896582032E-2): 1020 nM

Cc1cc(NC(=O)c2cccc(NC(=O)/C=C/CN(C)C)c2)ccc1Nc1nccc(-c2cccnc2)n1 [JNK-IN-7]
potency estimated from few doses (AAK1; [1]): 1000 nM | potency estimated from few doses (BMP2K; [1]): 1330 nM | potency estimated from few doses (CLK4): 1630 nM | potency estimated from few doses (MELK): 2110 nM | potency estimated from few doses (NUAK1; [1]): 688 nM | potency estimated from few doses (Q6ZSR9; [1]): 883 nM
